In the library only some 10% were active in any assay of this set; here they are far more common.
MCF10A rereplic: A quantitative high throughput screen for small molecules that induce DNA re-replication in MCF 10a normal breast cells | MCF 10A DNA re-replication, Hoechst nuclear intensity, 48 h | Potency, µM (series often up to 46.1 µM), for inactives: at the top dose activity, positive = re-replication, usual class: activators | 350,000 compounds, 2.9% hits; note: % of control where 0% means no effect; nearly all actives have a fitted effect of over 50% in size
RORgamma inh: qHTS for inhibitors of ROR gamma transcriptional activity | Nuclear receptor ROR-gamma (Mus musculus), P51450 | Drosophila S2 Gal4-RORgamma UAS-luciferase reporter, 20 h | Potency, µM (titrated, usually from 53.6 µM), for the others: at the highest dose activity change, negative = inhibition, hits mostly inhibitors | 310,000 compounds, 5.4% hits | AID 2551, 2010; note: % is set by controls: 0 for no effect and ±100 for the full control effect; nearly all actives have a fitted effect of over 60% in size
Target sequence (P51450 whole entry, looked up, the tested form may be a part): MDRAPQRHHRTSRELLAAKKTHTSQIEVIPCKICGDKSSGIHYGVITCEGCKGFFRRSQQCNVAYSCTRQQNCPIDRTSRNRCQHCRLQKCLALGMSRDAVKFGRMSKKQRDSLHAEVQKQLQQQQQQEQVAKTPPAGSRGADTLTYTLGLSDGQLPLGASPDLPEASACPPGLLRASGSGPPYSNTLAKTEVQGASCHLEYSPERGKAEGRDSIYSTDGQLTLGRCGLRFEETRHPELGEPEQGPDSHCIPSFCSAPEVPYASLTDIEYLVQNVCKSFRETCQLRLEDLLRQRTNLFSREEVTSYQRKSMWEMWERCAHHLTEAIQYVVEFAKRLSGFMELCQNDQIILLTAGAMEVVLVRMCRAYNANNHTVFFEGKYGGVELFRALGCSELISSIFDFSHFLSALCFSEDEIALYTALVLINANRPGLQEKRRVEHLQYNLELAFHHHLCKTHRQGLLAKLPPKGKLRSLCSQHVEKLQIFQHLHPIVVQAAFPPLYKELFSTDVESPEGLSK
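Schneider cells (Drosophila), stable Gal4 DBD–ROR gamma + UAS-luc; 1 hr cmpd preincubation; Cu2+ induction 700 uM final; 20 hr ambient; luminescence.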
ELG1 DNA repair: qHTS screen for small molecules that inhibit ELG1-dependent DNA repair in human embryonic kidney (HEK293T) cells expressing luciferase-tagged ELG1; HEK293T ELG1-luciferase reporter, luminescence, 16 h; DNA damage induced by 5-fluorouridine; Potency, µM (top dose mostly 46.1 µM), for inactives: top-dose activity change, negative = inhibition, usual class: inhibitors; 330,000 compounds, 2.3% hits; note: % is set by controls: 0 for no effect and ±100 for the full control effect; nearly all actives have a fitted effect of over 55% in size
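5-Fluorouridine DNA damage + compound/DMSO, 2,000 cells/well, 16 h, 37 °C/5% CO2. ONE-Glo, 30 min RT, luminescence. Readout = decrease in reporter signal.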
SW480 rerep: A quantitative high throughput screen for small molecules that induce DNA re-replication in SW480 colon adenocarcinoma cells; 340,000 compounds, 1.8% hits; Potency, µM (doses to about 46.1 µM), without a hit: at the top dose re-replication activation, actives largely listed as activators; SW480 DNA re-replication, Hoechst DNA content imaging, 48 h; AID 624297, 2012; note: % of control where 0% means no effect; nearly all actives have a fitted effect of over 55% in size
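Per well, 250 cells were exposed to pinned compound for 48 hr. Nuclear DNA was visualised with Hoechst (40 min, 37 C) and total object intensity recorded by fluorescence scanning.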
Gal4-VP16 FLuc: VP16 counterscreen qHTS for inhibitors of ROR gamma transcriptional activity | Drosophila S2 Gal4-VP16 UAS-luciferase, luminescence, 20 h | Potency, µM (top dose mostly 53.6 µM), for the others: top-dose activity, negative = inhibition, actives largely listed as inhibitors | 310,000 compounds, 3.5% hits | AID 2546, 2010;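 note: Gal4-VP16 expression switched on by copper sulfate through the metallothionein promoter; % is set by controls: 0 for no effect and ±100 for the full control effect; nearly all actives have a fitted effect of over 50% in size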
Starred values were filed as active, the others as inactive; ? = inconclusive; · = no result given; [ ] = dose if it differs, or a comment. Calls come from the whole dose curve; as a rule, active = well fitted curve in the direction sought with a large enough effect; inconclusive = small, poorly fitted or top-dose-only effect, or another doubt; inactive = no such curve, though single readings can be large; an effect the other way counts as inactive or inconclusive. Potency is the fitted concentration of half-maximal effect.

SMILES	MCF10A rereplic	RORgamma inh	ELG1 DNA repair	SW480 rerep	Gal4-VP16 FLuc
CCCCN(CCCC)S(=O)(=O)c1ccc(NS(=O)(=O)c2ccc(NC(C)=O)cc2)cc1	14.6µM*	-12.9%	-5.8%	2.1%	7.3%
CCOC(=O)c1ccc(NC(=S)N2CCC(C(N)=O)(N3CCCCC3)CC2)cc1	3.2%	23.4%	?	1.6%	-3.1%
CCc1cccc(CC)c1NC(=S)/C(=C(\[O-])c1ccc(Cl)s1)[n+]1ccccc1	-36.0%[9.22 µM]	?	15.1%	-23.0%	-6.7%
CCN1CCN(c2ccc(NC(=O)c3cccc(F)c3)cc2Cl)CC1	-1.0%	24.2%	?	16.3%	1.4%
CC(C)(C)c1ccc(NC(=O)N2CCCN(c3ccc([N+](=O)[O-])cn3)CC2)cc1	-12.6%	11.1%	?	2.2%	-15.6%
N#Cc1ccc(S(=O)(=O)N2CCN(C(=O)[C@@H]3CCCN3C(=O)c3cccs3)CC2)cc1	-6.1%	·	3.1%	-3.0%	·
CC1CCCCC1NC(=O)COC(=O)COc1ccccc1F (configuration not stated)	-1.7%	·	4.2%	0.2%	·
Cc1ccc(NC(=O)c2nc[nH]c2C(=O)N2CCN(c3ccccc3)CC2)cc1	3.1%	4.47µM*	14.9%	14.6%[9.22 µM]	12.6µM*
Nc1nc(NCCO)nc(NC2CCCCC2)c1[N+](=O)[O-]	25.9µM*	9.1%	-11.3%	?	1.8%
COc1cc(-c2nc3cnccn3c2Nc2ccc(C(C)C)cc2)ccc1O	1.3%	14.1µM*	?	0.5%	10µM*
CCCCN(C(=O)c1cc2c(s1)CCCCC2)c1c(N)n(CCC)c(=O)[nH]c1=O	-1.3%	·	15.5%	-4.8%	·
c1ccc2c(c1)CCN(c1nc3cc4c(cc3s1)OCO4)C2	?	4.3%	?	2.4%	-7.7%
O=C(COC(=O)c1ccc(O)cc1)NCCc1c[nH]c2ccccc12	-3.8%	·	0.0%	-6.3%	·
O=C(Cn1cc(CNC(=O)C2CCCCC2)nn1)Nc1cc(C(F)(F)F)ccc1Cl	?	·	7.0%	-7.6%	·
CCn1c(CC(C)C)n[nH]c1=S	-4.5%	?	-13.1%	1.9%	-1.3%
O=C(NC(NC(=S)Nc1ccc(Cl)cc1Cl)C(Cl)(Cl)Cl)c1cccc([N+](=O)[O-])c1 (configuration not stated)	11.6µM*	?	20.5%	20.6µM*	?
COc1cc2c(cc1NC(=O)COC(=O)CNS(=O)(=O)c1ccc(C)cc1)oc1ccccc12	-0.1%	11.2µM*	?	-6.0%	3.98µM*
COC(=O)C1=CN(c2ccc(F)cc2)C=C(C(=O)OC)C1c1ccc(O)cc1	6.9%	-5.3%	1.1%	27.6%	5.8%
O=C1N/C(=N\N=C\c2cccnc2)SC1Cc1ccc(SC(F)F)cc1 (configuration not stated)	?	0.501µM*	19.6%	24.6%	0.708µM*
CCC1CCCCN1C(=O)COc1ccc2c(c1)OCO2 (configuration not stated)	9.8%	-3.0%	8.4%	-0.8%	18.6%
O=C(Cc1cccc2ccccc12)N/N=C/C=C/c1cccc([N+](=O)[O-])c1	12.7%	12.6µM*	-12.0%	-4.6%	?
Cc1oc2c(c1C(=O)N1CCC(C)CC1)C(=O)c1ccccc1C2=O	18.0%	7.94µM*	?	11.6µM*	?
COc1ccc(C(=O)C2CCN(C(=S)NCCc3ccc(OC)c(OC)c3)CC2)cc1	-21.3%	3.6%	20.6µM*	0.2%	-16.3%
COc1ccc(CN(Cc2nc3ccccc3c(=O)[nH]2)C(=O)NC2CCCCC2)cc1	0.1%	12.6µM*	?	8.3%	?
COC(=O)c1c(/N=C/N(C)C)sc2c1CCN(c1ncc(C(F)(F)F)cc1Cl)C2	?	?	18.4µM*	1.7%	-25.3%
SMILES	MCF10A rereplic	RORgamma inh	ELG1 DNA repair	SW480 rerep	Gal4-VP16 FLuc
COc1ccccc1C(=O)NCCC(=O)NCC(c1ccccc1)N(C)C (configuration not stated)	6.6%	11.2µM*	20.4%	-1.6%	-10.0%
CC(C)C[C@H](NC(=O)c1nc[nH]c1C(=O)NCCNC(=O)OC(C)(C)C)C(=O)CNCCNC(=O)c1[nH]cnc1C(=O)N[C@@H](C)C(=O)OC(C)(C)C	?	·	-3.0%	-1.8%	·
Cc1ccc(-n2nc3ccc(NC(=S)NC(=O)/C=C/c4ccco4)cc3n2)cc1	-0.7%	3.16µM*	?	-6.8%	?
CN(C(=O)CN1C(=O)NC(c2ccccc2)(c2ccccc2)C1=O)C1CCS(=O)(=O)C1 (configuration not stated)	-8.1%	·	2.7%	?	·
CN(C)c1ccc(-c2nc3ccccn3c2/N=C/c2ccc(Br)cc2)cc1	-1.9%	7.08µM*	?	?	8.91µM*
O=C(Cc1ccc2c(c1)OCCO2)Nc1cc(C(F)(F)F)ccc1N1CCOCC1	?	·	-16.1%	0.2%	·
CCC1(C)Cc2ccccc2-c2nc(NCCCO)n(-c3ccccc3)c(=O)c21 (configuration not stated)	?	41.4%	-16.9%	-0.5%	-11.8%
C=CCOc1ccc(CNc2ccc(NC(=O)CC(C)C)cc2)cc1OC	-0.2%	?	?	230.3%	-13.5%
Cc1cc(C)c(-n2c(SCc3nc4ccccc4s3)n[nH]c2=O)c(C)c1	14.9%	?	-23.8%	-1.0%	3.16µM*
Nc1cccc2c1C(=O)N(Cc1cccc(Cl)c1)C2=O	16.4µM*	19.7%	7.7%	?	7.1%
CN(C)S(=O)(=O)c1cccc(NC(=O)CSc2nc3c(cc2C#N)C(=O)CC(C)(C)C3)c1	14.6µM*	?	?	16.4µM*	-13.0%
COCc1ccc(CN2CCC(n3nccc3NC(=O)CCOc3ccccc3)CC2)o1	-0.3%	8.91µM*	?	-0.7%	?
Cc1ccc(NC(=O)CN2C(=O)C3CC=CCC3C2=O)cc1S(=O)(=O)N1CCOCC1 (configuration not stated)	-24.0%	7.6%	-2.8%	40.2%[1.84 µM]	1.1%
COC(=O)N1CCc2cc(OC)c(OC)cc2C1Cc1ccc(OC)cc1 (configuration not stated)	·	1.0%[10 µM]	·	·	0.1%[10 µM]
O=C(NCCc1ccccc1)c1cccc(NC(=O)C2CCCC2)c1	-19.1%	·	·	3.0%	·
OCC[C@H]1C[C@@H](O)[C@H](O)[C@]2(Cc3ccccc3CCO2)O1	-16.4%	·	3.9%	3.1%	·
Cc1c(C(=O)Nc2nc(-c3ccccn3)cs2)oc2ccccc12	23.1µM*	·	5.3%	17.1%	·
O=C1NC2c3c(Cl)sc(Cl)c3C(=O)C2O1 (configuration not stated)	7.31µM*	·	·	?	·
CO[C@H](C(=O)[C@@H](O)[C@@H](C)O)C1Cc2cc3cc(O[C@H]4C[C@@H](O[C@H]5C[C@@H](O)[C@H](O)[C@@H](C)O5)[C@@H](O)[C@@H](C)O4)c(C)c(O)c3c(O)c2C(=O)[C@H]1O[C@H]1C[C@@H](O[C@H]2C[C@@H](O[C@H]3C[C@](C)(O)[C@H](O)[C@@H](C)O3)[C@H](O)[C@@H](C)O2)[C@H](O)[C@@H](C)O1 (some centres not stated)	-7.0%	0.631µM*	·	?	0.501µM*
CC(=O)Oc1ccc2occ(-c3ccccc3)c2c1	0.4%	13.8%	12.3%	5.2%	-0.9%
CCOc1ccccc1C(=O)NC(C(=O)N(C)c1c(N)n(Cc2ccccc2)c(=O)[nH]c1=O)C(C)C (configuration not stated)	0.1%	·	·	-0.3%	·
COc1ccc(-n2nc(C(=O)NCC(=O)N3CCN(c4ccccc4)CC3)c3ccccc3c2=O)cc1OC	10.9%	0.2%	-2.3%	0.2%	?
COc1ccc(N2CCN(C(=O)c3ccc(NS(=O)(=O)c4ccccc4)cc3)CC2)cc1	-1.8%	-8.4%	?	?	3.5%
